Measured values: PubChem BioAssay
Activity calls are given as the source filed them.

Experiment: basal CRE-LacZ reporter activity in PC12 – cell-based, unstimulated, primary screen (AID 1145)
Conditions: no forskolin, luminescence, 4.5 h, higher = more signal, called active from +8 up or from −8 down

Question: With `C=CCN1C(=O)[C@@]2(Cc3ccccc31)N=C(c1ccc(OCCCO)cc1)O[C@H]2c1ccccc1` as the compound, how does the z-score read?
Answer: 0.47 (inactive)

Question: With `[N-]=[N+]=Nc1ccccc1[C@@H]1OC(c2ccc(OCCCO)cc2)=N[C@]1(CCS(=O)(=O)c1ccccc1)C(N)=O` as the compound, how does the z-score read?
Answer: 0.218 (inactive)

Question: With `CN(C)C(=O)[C@@]1(CCS(=O)(=O)c2ccccc2)COC(c2ccc(OCCCO)cc2)=N1` as the compound, how does the z-score read?
Answer: -0.562 (inactive)

Question: Which z-score does the source give for `CCOC(=O)C[C@H]1[C@H](OC(=O)c2cc3ccccc3oc2=O)[C@@H](NC(=O)c2ccccc2)c2cc(OCCCO)ccc2N1C(=O)c1ccc2ccccc2n1` here?
Answer: 9.1 (active)

Question: With `C=CCOC(=O)[C@H]1[C@@H]2C(=O)O[C@@H](c3ccccc3)[C@@H](c3ccccc3)N2[C@@H](c2ccc(OCCOC(=O)[C@H]3C[C@H]4C(=O)N[C@@H](CCCCNC(C)=O)C(=O)N4[C@H]3c3cccc(OCCO)c3)cc2)[C@]12C(=O)Nc1ccccc12` as the compound, how does the z-score read?
Answer: -1.08 (inactive)

Question: For `CC(C)C(CO)N1C(=O)[C@@H]2C3C(=O)OCCC/C=C\[C@H]3OC23C=CCN(CCN2CCOCC2)C(=O)[C@@H]13` (stereo not given in full), which z-score is on record?
Answer: -0.212 (inactive)

Question: With `O=C(NCCN1CCOCC1)C1N=C(c2ccc(OCCCO)cc2)N(c2ccccc2)O1` (stereo not given) as the compound, how does the z-score read?
Answer: 1.78 (inactive)

Question: With `COC(=O)[C@@]1(Cc2ccccc2)[C@H]2c3cc(C(=O)N4CCCC4)n(Cc4ccc(S(C)(=O)=O)cc4)c3C[C@H]2CN1C(=O)c1ccccc1` as the compound, how does the z-score read?
Answer: 0.959 (inactive)

Question: For `O=C1[C@@]23C=C(Br)[C@H](C[C@@H]2CCOC3)[C@@]12CO2`, which z-score is on record?
Answer: 0.221 (inactive)

Question: With `O=C(c1ccccc1)N1C(=O)[C@]2(COC(c3ccc(OCCCO)cc3)=N2)Cc2ccccc21` as the compound, how does the z-score read?
Answer: 1.03 (inactive)

Question: For `Cc1nc2cc(Br)ccc2c(=O)o1`, which z-score is on record?
Answer: -0.464 (inactive)

Question: For `CCCCC(CC)C(O)C1C=CC2C(=O)N(Cc3ccccc3)C(=O)C2N1n1cnnc1` (stereo not given), which z-score is on record?
Answer: 0.127 (inactive)

Question: Which z-score does the source give for `CC(C)C(O)C1C=CC2C(=O)NC(=O)C2N1Nc1ccc(Cl)cc1Cl` (stereo not given) here?
Answer: 0.246 (inactive)

Question: For `COCCOC(=O)N1C(=O)[C@@]2(c3ccccc31)[C@H](c1ccc(O)cc1)N1[C@H](c3ccccc3)[C@H](c3ccccc3)OC(=O)[C@H]1[C@@H]2C(=O)Nc1nc2ccccc2s1`, which z-score is on record?
Answer: -0.467 (inactive)

Question: With `CC(C)C(=C=CC[C@@H](O)c1ccc(OCCO)cc1)C[C@@H](O)COCc1ccccc1` as the compound, how does the z-score read?
Answer: 6.97 (inactive)

Question: With `O=C1C2C=CC(C(O)Cc3ccccc3)N(n3cnnc3)C2C(=O)N1Cc1ccccc1` (stereo not given) as the compound, how does the z-score read?
Answer: -0.0696 (inactive)

Question: Which z-score does the source give for `COCCOC(=O)N1C(=O)[C@@]2(c3cc(C#Cc4ccc(OC)cc4)ccc31)[C@H](c1ccc(O)cc1)N1[C@H](c3ccccc3)[C@H](c3ccccc3)OC(=O)[C@H]1[C@@H]2C(=O)N1CCc2cc(OC)c(OC)cc2C1` here?
Answer: -1.42 (inactive)

Question: For `COc1cc2c(cc1O)C(C1CC1)N(Cc1sc3ccccc3c1Cl)CC2` (stereo not given), which z-score is on record?
Answer: -0.671 (inactive)

Question: Which z-score does the source give for `CC(C)C(=C=CC[C@H](O)c1ccc(OCCO)cc1)CCO` here?
Answer: 3.49 (inactive)

Question: For `CC(=O)NCCCC[C@@H]1NC(=O)[C@@H]2C[C@H](C(=O)NCCCCCNC(=O)CS)[C@H](c3cccc(OCCO)c3)N2C1=O`, which z-score is on record?
Answer: -1.48 (inactive)

Question: For `NC(=O)NCC#Cc1ccc2c(c1)[C@]1(C(=O)N2)[C@H](c2ccc(O)cc2)N2[C@H](c3ccccc3)[C@H](c3ccccc3)OC(=O)[C@H]2[C@@H]1C(=O)O`, which z-score is on record?
Answer: 0.895 (inactive)

Question: Which z-score does the source give for `COc1cc(Br)cc(C(O)C2C=CC3C(=O)N(C)C(=O)C3N2N2CCCCC2)c1OC` (stereo not given) here?
Answer: 0.822 (inactive)

Question: Which z-score does the source give for `COc1ccc(CCNC(=O)[C@@H]2c3ccccc3C(=O)N(Cc3ccccc3Cl)[C@H]2c2ccc(CO)cc2)cc1` here?
Answer: 0.701 (inactive)

Question: With `CCCCN1CC=CC23O[C@@H]4C=CCCOC(=O)C4[C@H]2C(=O)N(CCCCCCO)[C@@H]3C1=O` (stereo not given in full) as the compound, how does the z-score read?
Answer: 0.333 (inactive)

Question: Which z-score does the source give for `CCOC(=O)C[C@H]1[C@H](OC(=O)c2ccc(C(=O)c3ccccc3)cc2)[C@@H](NC(=O)c2ccccc2)c2cc(OCCCO)ccc2N1C(=O)c1ccc2ccccc2n1` here?
Answer: 3.66 (inactive)

Question: For `C=CCOC(=O)[C@H]1[C@@H]2C(=O)O[C@@H](c3ccccc3)[C@@H](c3ccccc3)N2[C@@H](c2ccc(OCCOC(=O)[C@H]3C[C@H]4C(=O)N[C@@H](CCCC[N+](C)(C)C)C(=O)N4[C@H]3c3ccc(O)cc3)cc2)[C@]12C(=O)Nc1ccc(I)cc12`, which z-score is on record?
Answer: 0.415 (inactive)

Question: For `CC(CO)N1C(=O)[C@@H]2C3C(=O)OCCC/C=C\[C@H]3OC23C=CCN(C(C)(C)C)C(=O)[C@@H]13` (stereo not given in full), which z-score is on record?
Answer: -0.488 (inactive)

Question: With `CC1CC/C=C\[C@H]2OC34C=CCN(C(C)(C)C)C(=O)[C@H]3N(C(C)CO)C(=O)[C@@H]4C2C(=O)O1` (stereo not given in full) as the compound, how does the z-score read?
Answer: -0.22 (inactive)

Question: Which z-score does the source give for `COc1ccc(C#Cc2ccc3c(c2)[C@]2(C(=O)N3)[C@H](C(=O)Nc3nc4ccccc4s3)[C@H]3C(=O)O[C@H](c4ccccc4)[C@H](c4ccccc4)N3[C@@H]2c2ccc(O)cc2)cc1` here?
Answer: 0.0653 (inactive)

Question: Which z-score does the source give for `C=CCC(OC(C)=O)[C@@H]1[C@@H](N(Cc2ccc(-c3ccccc3)cc2)C(=O)Cc2ccc(OC)cc2)c2cc(OCCCO)ccc2N1C(=O)Cc1ccc2ccccc2c1` (stereo not given in full) here?
Answer: 0.745 (inactive)

Question: Which z-score does the source give for `CN1C(=O)C2C=CC(C(O)C#Cc3ccccc3)N(N3CCCCC3)C2C1=O` (stereo not given) here?
Answer: 0.236 (inactive)

Question: Which z-score does the source give for `C=CC(=C)[C@H]1Oc2ccccc2S(=O)(=O)N2CCC[C@@H]12` here?
Answer: 0.483 (inactive)

Question: With `C=CCC(OC(C)=O)[C@@H]1[C@@H](N(Cc2ccc(-c3cccc(C(F)(F)F)c3)o2)C(=O)c2ccc(C)cc2)c2cc(OCCCO)ccc2N1C(=O)Cc1ccc2ccccc2c1` (stereo not given in full) as the compound, how does the z-score read?
Answer: -1.1 (inactive)

Question: For `COCCOC(=O)N1C(=O)[C@@]2(c3cc(C#CCC(C(=O)OC)C(=O)OC)ccc31)[C@H](C(=O)N1CCN(c3ncccn3)CC1)[C@H]1C(=O)O[C@H](c3ccccc3)[C@H](c3ccccc3)N1[C@@H]2c1ccccc1OCCO`, which z-score is on record?
Answer: -0.337 (inactive)

Question: For `CC(C)=CCCC(C)=CC(O)C1C=CC2C(=O)N(C)C(=O)C2N1Nc1ccccc1` (stereo not given), which z-score is on record?
Answer: -0.333 (inactive)
